ELG1 repair inh – inhibitors of ELG1-dependent DNA repair in HEK293T cells | HEK293T ELG1-luciferase reporter, luminescence, 16 h; DNA damage induced by 5-fluorouridine | AID 504467 | Potency, µM (titrated, usually from 46.1 µM), for the others: top-dose activity change, negative = inhibition, most hits filed as inhibitors | hit rate 2.3% among 330,000; also: % is scaled to controls: 0 for no effect and ±100 for the full control effect; nearly all actives have a fitted effect of over 55% in size
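In this reporter screen, reduction of luminescence relative to DMSO vehicle indicated activity. Compounds and 5-fluorouridine were added together to 2,000 cells per well, incubated for 16 hr at 37 °C, then developed with ONE-Glo.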
SMN2 splice up – increases expression of the SMN2 splice variant; HEK293 SMN2-luciferase splicing reporter, luminescence, 30-36 h; Potency, µM (titrated, usually from 46.1 µM), inactives show at the highest dose activity change, positive = activation, hits mostly activators; hit rate 2.8% among 210,000; AID 1458; also: % of control where 0% means no effect; nearly all actives have a fitted effect of over 55% in size
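HEK293 cells carry an SMN2 minigene-luciferase reporter in which exon 7 inclusion puts luciferase in frame. Cells were seeded at 2000 cells/well, attached for 10-12 hours, then exposed to compounds for 30-36 hours at 37C before ONE-Glo luminescence.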
Rab9 prom act – Rab9 promoter activation; Huh7 Rab9 promoter-luciferase reporter, luminescence, 24 h; Potency, µM (top dose mostly 9.22 µM), for the others: at the top dose activation, negative = inhibition, most hits filed as activators; hit rate 2.8% among 320,000; AID 485297; also: % of control where 0% means no effect; nearly all actives have a fitted effect of over 60% in size
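Using Huh7 cells stably transfected with Rab9 promoter–luciferase, compounds were incubated 24 h at 37 °C, 5% CO2; luciferase luminescence was read 10 min after reagent addition.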
NPC1 prom act – activators of NPC1 promoter; Huh7 NPC1 promoter luciferase reporter, 24 h; Potency, µM (series often up to 9.22 µM), for the others: at the highest dose activation, usual class: activators; hit rate 2.4% among 320,000; also: % of control where 0% means no effect; nearly all actives have a fitted effect of over 60% in size
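Huh7 cells stably carrying NPC1 promoter–luciferase, plated in Opti-MEM with 10% FBS for 2 h, were exposed to compound in DMSO for 24 h at 37 °C; luciferase reagent was added for 10 min and luminescence read.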
ELG1 genotoxic – inducers of genotoxicity in HEK293T ELG1-luciferase cells; HEK293T ELG1-luciferase reporter, luminescence, 16 h; hit rate 1.3% among 330,000; AID 504466; Potency, µM (series often up to 46 µM), for inactives: at the top dose activity change, positive = activation, actives largely listed as activators; also: % of control where 0% means no effect; nearly all actives have a fitted effect of over 60% in size
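Quantitative HTS format in 1536-well plates. HEK293T ELG1-luciferase reporter cells receive test compound and are incubated 16 hr at 37 °C, 5% CO2; ONE-Glo added, 30 min room temperature, then luminescence read.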
FLuc counter – inhibits or activates purified firefly luciferase, miR-21 counter-screen; purified FLuc, Km substrates, luminescence inhibition; hit rate 6.9% among 360,000; P08659; Potency, µM (doses to about 57.5 µM), without a hit: at the top dose activity change, negative = inhibition, usual class: inhibitors;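 also: plate controls were vehicle for no effect and reference inhibitor for full effect; nearly all actives have a fitted effect of over 55% in size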
Target sequence (P08659 whole entry, looked up): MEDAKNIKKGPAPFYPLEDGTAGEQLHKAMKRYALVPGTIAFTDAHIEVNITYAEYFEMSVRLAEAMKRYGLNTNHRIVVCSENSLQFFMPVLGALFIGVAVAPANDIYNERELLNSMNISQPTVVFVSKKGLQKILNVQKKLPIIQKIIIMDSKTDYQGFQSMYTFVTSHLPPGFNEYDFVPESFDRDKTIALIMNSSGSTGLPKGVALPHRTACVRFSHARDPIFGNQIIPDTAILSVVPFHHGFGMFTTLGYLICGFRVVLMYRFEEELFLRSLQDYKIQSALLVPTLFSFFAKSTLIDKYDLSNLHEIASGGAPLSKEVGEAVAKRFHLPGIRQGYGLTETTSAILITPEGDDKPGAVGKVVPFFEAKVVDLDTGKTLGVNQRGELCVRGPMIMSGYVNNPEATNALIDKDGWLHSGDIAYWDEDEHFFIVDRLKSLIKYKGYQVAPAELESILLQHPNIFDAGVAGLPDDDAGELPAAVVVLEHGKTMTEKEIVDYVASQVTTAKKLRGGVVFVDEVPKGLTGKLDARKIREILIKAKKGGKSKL
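Purified P. pyralis luciferase, 10 nM final, with Km-level 10 uM D-luciferin and 10 uM ATP in 50 mM Tris acetate pH 7.5, 10 mM Mg acetate, 0.01% Tween-20, 0.05% BSA; 6-point qHTS titration about 60 µM downward; luminescence read.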
* hit, by the source's call; [ ] = dose if it differs, or a comment. Only some compounds are listed: those with a hit (about 9.4% of all), similar ones and a draw of the others. Calls follow the shape of the dose curve; as a rule, active = well fitted curve in the direction sought with a large enough effect; inconclusive = small, poorly fitted or top-dose-only effect, or another doubt; inactive = no such curve, though single readings can be large; an effect the other way counts as inactive or inconclusive. Potency is read from the fitted curve at half-maximal effect.

For COc1ccc(N(Cc2ccccc2)S(=O)(=O)c2cccc(C(=O)NC3=NCCS3)c2)cc1 the results were ELG1 repair inh -20.5%, SMN2 splice up -2.3%, Rab9 prom act -5.2%, NPC1 prom act 4.3%, ELG1 genotoxic -3.0% and FLuc counter 3.6%.
Screening COC(=O)c1ccc(NC(=O)CNc2ccccc2)cc1 returned ELG1 repair inh inconclusive, Rab9 prom act inconclusive, NPC1 prom act 27.0%, ELG1 genotoxic inconclusive and FLuc counter 23.9µM*.
Screening CN(c1ncnc2onc(-c3cccc(Cl)c3)c12)C1CCCCC1 returned SMN2 splice up 1.6% and FLuc counter -17.0%.
Cc1c(O)ccc(/C=N/Nc2ncccc2[N+](=O)[O-])c1O was read as ELG1 repair inh inconclusive, Rab9 prom act 3.16µM*, NPC1 prom act 0.562µM*, ELG1 genotoxic 2.59µM* and FLuc counter 1.07µM*.
Screening COc1ccc(OC)c(/C=N/NC(=O)Cc2nc3ccccc3[nH]2)c1 returned ELG1 repair inh 5.5%, SMN2 splice up 18.3%, Rab9 prom act 10.7%, NPC1 prom act 1.1%, ELG1 genotoxic 2.5% and FLuc counter -1.7%.
COc1ccccc1N=C(C)C1=C(O)CSC1=O was read as ELG1 repair inh 19.7%, SMN2 splice up -12.3%, Rab9 prom act -25.3%, NPC1 prom act -3.9%, ELG1 genotoxic 6.6% and FLuc counter 0.1%.
Screening CCOC(=O)c1[nH]c(C)c(C(=O)/C=C/c2ccc(C(=O)O)cc2)c1C returned ELG1 repair inh -4.3%, Rab9 prom act -3.4%, NPC1 prom act 5.7%, ELG1 genotoxic 22.3% and FLuc counter 13.5µM*.
`COc1ccccc1CNC(=O)C1CCN(C2=NS(=O)(=O)C(c3ccc(C)c(C)c3)=C2C)CC1` gave FLuc counter 3.4%.
For CCOc1ccc(Nc2oc(-c3ccc(COc4ccc(OC)cc4)o3)nc2C#N)cc1 the results were FLuc counter -6.2%.
`CCCCNC(=O)c1cc2ccccc2s1` gave ELG1 repair inh inconclusive, SMN2 splice up 6.1%, Rab9 prom act inconclusive, NPC1 prom act 16.0%, ELG1 genotoxic -0.1% and FLuc counter 16.9µM*.
Screening Cc1ccoc1C(=O)Nc1ccc2ccccc2c1 returned ELG1 repair inh inconclusive, Rab9 prom act 0.447µM*, NPC1 prom act 1µM*, ELG1 genotoxic inconclusive and FLuc counter 0.379µM*.
`O=[N+]([O-])c1cc2c(cc1C=Nc1ccccc1)OCO2` gave ELG1 repair inh 7.0%, SMN2 splice up -8.3%, Rab9 prom act 0.2%, NPC1 prom act -0.8%, ELG1 genotoxic 1.0% and FLuc counter -13.0%.
CC(O)/C=C/c1ccc2ccccc2n1 (configuration not stated) was read as ELG1 repair inh 13.9%, SMN2 splice up 15.8µM*, Rab9 prom act 14.8%, NPC1 prom act 0.7%, ELG1 genotoxic 5.7% and FLuc counter 16.9µM*.
`C=CCn1c(SCC(N)=O)nc2scc(-c3ccc(C)o3)c2c1=O` gave ELG1 repair inh inconclusive, Rab9 prom act 2.51µM*, NPC1 prom act inconclusive, ELG1 genotoxic inconclusive and FLuc counter 4.78µM*.
For CC(C)(C)c1ccc(C(=O)NNC(=S)NCC2CCCO2)cc1 (configuration not stated) the results were ELG1 repair inh 11.3%, SMN2 splice up -27.7%, Rab9 prom act -0.4%, NPC1 prom act -1.4%, ELG1 genotoxic 0.5% and FLuc counter -12.3%.
`CCN(c1ccc(OC)cc1)S(=O)(=O)c1ccc2[nH]c(=O)ccc2c1` gave FLuc counter 5.36µM*.
For Cc1ccc(O)c(NC(=S)NC(=O)c2ccccc2Cl)c1 the results were ELG1 repair inh 2.2%, SMN2 splice up inconclusive, Rab9 prom act 3.6%, NPC1 prom act 12.9%, ELG1 genotoxic 9.1% and FLuc counter 16.9µM*.
`C=C1C2c3ccccc3C(CC2(C)O[Si](C)(C)C)N1C(=O)OC` (configuration not stated) gave SMN2 splice up -5.4%[9.22 µM].
Screening CCOc1ccc(CNC(=O)CCc2c(C)nn(-c3ccc(N4CCOCC4)nn3)c2C)cc1 returned FLuc counter 1.9%.
`COC(=O)c1sc(NC(=S)NC(=O)c2cccc(C)c2)nc1C` gave ELG1 repair inh inconclusive, SMN2 splice up 22.2%, Rab9 prom act inconclusive, NPC1 prom act 21.3%, ELG1 genotoxic inconclusive and FLuc counter inconclusive.
For C[C@H](N)CCCP(=O)(O)O the results were SMN2 splice up 6.9%.
For Nc1ccc2oc(C3CCCCC3)nc2c1 the results were ELG1 repair inh inconclusive, SMN2 splice up 11.2µM*, Rab9 prom act inconclusive, NPC1 prom act inconclusive, ELG1 genotoxic inconclusive and FLuc counter 23.9µM*.
For COc1ccc(C(=O)Nc2nnc(-c3ccco3)s2)cc1 the results were ELG1 repair inh inconclusive, SMN2 splice up 1.41µM*, Rab9 prom act 0.316µM*, NPC1 prom act 0.447µM*, ELG1 genotoxic inconclusive and FLuc counter 0.477µM*.
`Cc1ccccc1CN1c2ccccc2-c2nc(SCC(=O)c3ccccc3)ncc2S1(=O)=O` gave FLuc counter 0.1%.
Screening Cc1cc(C(=O)CN2C(=O)c3ccccc3S2(=O)=O)c(C)n1CC1CCCO1 (configuration not stated) returned ELG1 repair inh 5.17µM*, SMN2 splice up -68.0%, Rab9 prom act -42.1%, NPC1 prom act -47.9%, ELG1 genotoxic -17.6% and FLuc counter 7.57µM*.
O=C1CCc2ccc(NS(=O)(=O)c3ccc(F)cc3)cc2N1 was read as ELG1 repair inh inconclusive, SMN2 splice up inconclusive, Rab9 prom act 13.0%, NPC1 prom act -0.4%, ELG1 genotoxic 18.3µM* and FLuc counter -5.5%.
CC(C)(C)OC(=O)N1CCC(c2c(C(=O)N3CCN(c4ccccn4)CC3)cnn2-c2cccc(F)c2)CC1 was read as FLuc counter -2.6%.
`COc1ccc(N2CCN(c3nc4ccc(C)cc4n4nnnc34)CC2)cc1` gave FLuc counter -0.5%.
For CC(C)(C)c1ccc2c(c1)OC(C(=O)N/N=C\c1ccc[nH]1)CO2 (configuration not stated) the results were ELG1 repair inh -7.2%, Rab9 prom act -51.5%, NPC1 prom act -41.8%, ELG1 genotoxic -2.8% and FLuc counter inconclusive.
`O=C(Nc1nc(=O)c2ccccc2s1)c1ccc(Cl)cc1` gave ELG1 repair inh inconclusive, SMN2 splice up 12.6µM*, Rab9 prom act 2.51µM*, NPC1 prom act 2.82µM*, ELG1 genotoxic 1.84µM* and FLuc counter 1.07µM*.

Assay outcomes (PubChem BioAssay)
